# This is part of a sample that, as a whole, favours compounds with a hit. Of some 83,000 tested, about 20% had one in any assay.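 Each cell line was grown in a 96-well plate and treated with one concentration of compound for 48 hours. Values below 10 were considered active.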 A number with no mark means an inactive call. The source made the active and inactive calls.
# System: HCC-2998 colon
# Assay: NCI-60 one-dose screen, 48 h (100 = growth as untreated, 0 = no growth, -100 = all killed)
# Details: 10 µM unless noted
# Description: Growth inhibition of the HCC-2998 human tumor cell line is measured as a screen for anti-cancer activity. Cells are grown in 96 well plates and exposed to the test compound for 48 hours. Compounds are tested at a single concentration, which is 10^-5 M for most compounds. The reported endpoint is percent growth (GI% or GIPRCNT), where numbers from 0 - 100% represent growth inhibition, and numbers from -100% - 0 represent cell death. For example, a value of 40 represents 60% growth inhibition. A value of 0 means no net growth occurred over the course of the experiment. A value of -40 indicates 40% of cells at the beginning of the experiment died by the end of the experiment. A value of -100 means all cells are dead at the end of the experiment.
# NCI-60 Human Tumor Cell Lines Screen was performed using the standard one-dose NCI protocol, which is described in more detail at https://dtp.cancer.gov/discovery_development/nci-60/default.htm.
# Compounds with GIPRCNT values below 10 were considered active. Activity score was based on GIPRCNT using the following formula: […]
# Score is 0 for GIPRCNT values of 100 or above, 50 for GIPRCNT values of 0, and 100 for GIPRCNT values of -100.
row,SMILES,growth
1,c1ccc2c(c1)O[As](O[As]1Oc3ccccc3O1)O2,65.8%
2,C[C@@]12CCCc3coc(c31)C(=O)c1cc3c(cc12)C(=O)C1=C(NCCS1(=O)=O)C3=O,-30.8% (active)
3,S=P(SP(=S)(c1ccccc1)c1ccccc1)(c1ccccc1)c1ccccc1,104%
4,C=CCOC(=O)C(Br)CC (stereo not given),101%
5,Cc1c(C)c(N)c(C)c(C)c1N,106%
6,O=C(O)c1ccccc1N(CCO)CCCl,103%
7,CC(=O)Nc1nc2c(s1)C1=CC[C@H]3[C@@H]4CC[C@H](OC(C)=O)[C@@]4(C)CC[C@@H]3[C@@]1(C)CC2,93.7%
8,Cc1cc(N(CCCl)CCCl)ccc1C=Nc1ccc(-c2csc(-c3ccccc3)n2)cc1,94.2%
9,Cc1cc[c-]cc1.Fc1c[c-]c(-c2ccccn2)c(F)c1.N#CCC[PH+](CCC#N)c1ccccc1.[Pt+2],82.4%
10,Clc1ccc(COC(Cn2ccnc2)c2ccc(Cl)cc2Cl)c(Cl)c1 (stereo not given),47.4%
11,O=CC1(c2ccccc2)CCN(Cc2ccccc2)CC1,101%
12,C[N+]1(C)CCCC1c1cccnc1 (stereo not given),91.2%
13,C[C@]12CCC3[C@@H](C[C@@H]4SC(Nc5ccccc5)=N[C@@]45CC(=O)CC[C@]35C)[C@@H]1CCC2=O (stereo not given in full),-32.7% (active)
14,O=C1CCCCC1CN1CCCCC1 (stereo not given),97.8%
15,O=C1CN2CCC1CC2,124%
16,CCOP(=O)(OCC)C(=O)N(CC)CC,110%
17,Cc1ccc(C(=O)O[C@H](C(=O)O)[C@H](OC(=O)c2ccc(C)cc2)C(=O)O)cc1,111%
18,NC(N)=NC(N)=Nc1ccc(Cl)cc1,107%
19,CCOC(=O)c1ccccc1C(=O)OCC,110%
20,CCC1(CCSC#N)C(=O)NC(=O)NC1=O,98.2%

row,SMILES,growth
1,CC1(C)N(Nc2ccccc2)C(=O)C2CCCN21 (stereo not given),88.1%
2,CNC(=O)CCl,95.1%
3,O=C(NC1=NCC[Se]1)c1ccccc1O,90%
4,COc1ccc(N)cc1OC,111%
5,N#CCCc1ccccc1,103%
6,COC12CC3(C)C(C4=CC(=O)OC4)CCC3(O)C3CCC4=CC(=O)CCC4(CO1)C32 (stereo not given),131%
7,COC(=O)C12C3C4C1C1C2C3C41NC(=O)c1csc([C@@H](C[C@H](C(C)C)N(C)C(=O)[C@@H](NC(=O)[C@H]2CCCCN2C)C2CC2)OC(C)=O)n1 (stereo not given in full),28.4%
8,O=c1[nH]c(=O)[nH]c(=O)[nH]1,117%
9,OCCN=Cc1c[nH]c2ccccc12,107%
10,Cc1ccc(N2CCN(CCC#N)CC2)cc1,88%
11,COc1cc(C=C2C(=O)NC(=O)NC2=O)ccc1O,96%
12,CO[C@H]1[C@H](O[C@@H]2C[C@@H]3C/C=C/C(=O)O[C@@H](CO)C[C@H](O)[C@@H]4C[C@H](C)[C@H](C/C=C\C=C\[C@H](C)C[C@H](C2)O3)O4)O[C@@H](C)[C@H](O)[C@H]1O,53.6%
13,O=Cc1cn(Cc2ccccc2)c2ccccc12,33.5%
14,N#CC(NC(=O)CCl)=C(Cl)Cl,-6.64% (active)
15,CCCCn1c(=O)c(C(=O)NCc2ccccc2Cl)c(O)c2ccccc21,93.4%
16,CNC(=O)O/N=C(\SC)C(=O)N(C)C,77.4%
17,CO[C@@H]([CH2][Hg][O]C(=O)c1ccccc1)[C@@H]([CH2][Hg][O]C(=O)c1ccccc1)OC,118%
18,CC[C@H](C)[C@H](NC(=O)[C@H]1CCCCN1C)C(=O)N(C)[C@H](C[C@@H](OC(C)=O)c1cccc(C(=O)N[C@@H](Cc2ccccc2)C[C@H](C)C(=O)OC)n1)C(C)C,15.4%
19,CN1CCC2(CC1)C(C#N)C(=O)NC(=O)C2C#N (stereo not given),112%
20,O=[N+]([O-])c1ccc(CI)cc1,108%

# Source: PubChem BioAssay (NCI)
